# Structures can show the parent of a compound that is named as a salt. A number with no mark means an inactive call.
# Assays:
# Conditions in all cases: 20 µM
# [1] = tested on: Salmonella enterica typhimurium; test: growth AUC normalised to DMSO control (fraction of control); higher = less growth inhibition, active = hit call of the paper
# In short: (§1)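 For the AUC endpoint, growth curves were integrated by the trapezoidal rule up to the exponential-to-stationary transition and normalised to DMSO controls on the same plate. The curves came from OD578 readings taken hourly for 24 h, in three biological replicates. Pathogens had been passaged anaerobically twice and inoculated at an OD578 of 0.01 into pre-reduced mGAM plates carrying 20 μM compound and 1% DMSO, sealed with breathable membranes. Medium for Haemophilus parainfluenzae also contained hemin and NAD.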
# Shigella flexneri = test: as above
# In short: as §1
# Vibrio cholerae = test: as above
# In short: as §1
# [2] = tested on: Yersinia pseudotuberculosis; test: as above
# In short: as §1
# P. vulgatus RND KO = test: growth AUC normalised to DMSO control (median) (fraction of control); higher = less growth inhibition, active = hit call of the paper
# In short: (§2)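 Area under the growth curve, calculated by the trapezoidal rule up to entry into stationary phase, was normalised to vehicle wells on the same plate. Strains had been passaged twice overnight without oxygen and then grown in mGAM in 96-well plates from OD578 0.01, each with an approved-drug library compound at 20 μM in 1% DMSO. OD578 was read hourly over 24 h in an anaerobic incubator, and the median of three biological replicates is given.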
# P. vulgatus WT = test: as above
# In short: as §2
# [3] = tested on: S. enterica typhimurium WT; test: as above
# In short: as §2
# [4] = tested on: S. enterica typhimurium tolC KO; test: as above
# In short: as §2
# 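For growth AUC normalised to DMSO control (median) in this document: active when median AUC fell below 0.1.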
SMILES,growth AUC normalised to DMSO control [1],growth AUC normalised to DMSO control (Shigella flexneri),growth AUC normalised to DMSO control (Vibrio cholerae),growth AUC normalised to DMSO control [2],growth AUC normalised to DMSO control (P. vulgatus RND KO),growth AUC normalised to DMSO control (P. vulgatus WT),growth AUC normalised to DMSO control [3],growth AUC normalised to DMSO control [4]
NS(=O)(=O)c1cc2c(cc1Cl)N=C(CSCc1ccccc1)NS2(=O)=O [Benzthiazide],0.998,0.958,0.947,1.01,0.99,0.992,1.01,0.996
NC(CO)C(=O)NNCc1ccc(O)c(O)c1O (stereo not drawn) [Benserazide hydrochloride],1,1,1.01,0.942,0.969,0.973,0.982,1
CS(=O)(=O)c1ccc(C2=C(c3ccccc3)C(=O)OC2)cc1 [Rofecoxib],1.01,0.99,1.02,0.995,1,1.03,1,0.98
C[N+](C)(C)CCCCCC[N+](C)(C)C [Hexamethonium dibromide dihydrate],0.947,0.996,0.971,0.966,0.992,1,0.99,1.02
CC1CCc2cc(F)cc3c(=O)c(C(=O)O)cn1c23 (stereo not drawn) [Flumequine],0.00993 (active),0.0348 (active),0.0549 (active),0.0304 (active),0.801,0.647,0.0214 (active),0.00721 (active)
COc1ccc2c(c1)N(C[C@H](C)CN(C)C)c1ccccc1S2 [Methotrimeprazine maleate salt],1.01,1.03,1,0.99,1.04,1.02,0.995,0.954

# — the supplement of paper PMC12350171
